Sampled rows, rich in hits. Any-hit rate of the full collection: about 18%.
Gal4-VP16 FLuc: inhibits Gal4-VP16 luciferase reporter, ROR gamma counter-screen; Drosophila S2 Gal4-VP16 UAS-luciferase, luminescence, 20 h; Potency, µM (titrated, usually from 53.6 µM), most hits filed as inhibitors; 310,000 compounds, 3.5% hits;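 note: Gal4-VP16 expression switched on by copper sulfate through the metallothionein promoter; nearly all actives have a fitted effect of over 50% in size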
IL1B secr inh: blocks inflammasome-driven IL-1 beta release; THP-1 LPS/ATP IL-1B secretion, AlphaLISA, 16 h; hits give low values; activity change, % at 57.5 µM; 360,000 compounds, 4.7% hits; in the data active = activity change below about -50%; inconclusive = mostly about -30% to -49%
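Secreted IL-1B measured by AlphaLISA bead assay after 16 h compound exposure of THP-1 cells; compounds (final up to 57.5 uM) added 1 h before LPS (250 ng/mL) and ATP (1.25 mM) stimulation; lower signal means less secretion.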
TDP1 cell CPT: DT40-hTDP1 cell growth loss with CPT | 420,000 compounds, 12% hits | chicken DT40 Tdp1-/-;hTDP1 cells + 20 nM CPT, ATP luminescence, 48 h | Potency, µM (doses to about 46.2 µM), hits mostly inhibitors; note: nearly all actives have a fitted effect of over 55% in size
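Chicken DT40 Tdp1-/- cells complemented with human TDP1, 400 cells/well, exposed to compounds plus 20 nM camptothecin for at least 48 h at 37 C; viability read as ATP content by CellTiter-Glo luminescence.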
LDHA inh: blocks human lactate dehydrogenase A. P00338. purified LDHA, NADH/diaphorase-resazurin fluorescence; hits give low values. activity change, % (values are at about 110 or 230 µM). 480,000 compounds, 0.15% hits. AID 1347041; in the data active = activity change below about -30%; inconclusive = mostly about -25% to -30%
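LDH5 2 nM; NADH 0.06 mM, pyruvate 0.2 mM; 200 mM Tris pH 7.4, EDTA, Tween-20; 5 min RT. Detection: diaphorase 0.133 mg/mL + resazurin 37 µM, fluorescence ex540/em590 at 0 and 20 min; normalized to enzyme-free and DMSO wells.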
RORg inh: ROR gamma (mouse) transcription inhibition | Drosophila S2 Gal4-RORgamma UAS-luciferase reporter, 20 h | Potency, µM (top dose mostly 53.6 µM), actives largely listed as inhibitors | 310,000 compounds, 5.4% hits | AID 2551; note: nearly all actives have a fitted effect of over 60% in size
Target sequence (P51450 whole entry, looked up, the tested form may be a part): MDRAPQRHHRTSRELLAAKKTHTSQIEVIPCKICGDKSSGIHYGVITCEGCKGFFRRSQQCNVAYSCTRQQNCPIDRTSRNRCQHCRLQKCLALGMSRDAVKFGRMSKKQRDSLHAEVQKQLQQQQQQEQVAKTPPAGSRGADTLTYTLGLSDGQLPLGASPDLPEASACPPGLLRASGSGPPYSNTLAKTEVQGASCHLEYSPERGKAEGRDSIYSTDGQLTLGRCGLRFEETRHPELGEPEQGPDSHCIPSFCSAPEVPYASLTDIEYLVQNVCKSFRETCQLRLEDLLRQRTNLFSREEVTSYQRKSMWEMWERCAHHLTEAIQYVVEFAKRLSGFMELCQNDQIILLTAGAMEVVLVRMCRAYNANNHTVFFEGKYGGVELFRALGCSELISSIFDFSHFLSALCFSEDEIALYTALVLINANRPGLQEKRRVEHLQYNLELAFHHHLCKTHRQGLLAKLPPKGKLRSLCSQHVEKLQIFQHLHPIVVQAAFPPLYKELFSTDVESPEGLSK
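Read-out: Photinus luciferase luminescence; inhibitors lower reporter signal. Insect Schneider cells with Gal4-ROR gamma fusion under metallothionein promoter, UAS reporter; 700 uM final copper sulfate induction, 20 hr, ambient temperature.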
TDP1 cell noCPT: qHTS for Inhibitors of human tyrosyl-DNA phosphodiesterase 1 (TDP1): qHTS in cells in absence of CPT. DT40 Tdp1-/- hTDP1 cells, no CPT, ATP luminescence, 48 h. Potency, µM (series often up to 46.2 µM), actives largely listed as inhibitors. 420,000 compounds, 15% hits. AID 686978, 2013; note: nearly all actives have a fitted effect of over 55% in size
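Chicken DT40 Tdp1-/- cells complemented with human TDP1, screened without camptothecin (DMSO vehicle only), 400 cells/well. Compounds pin-transferred, cells incubated at 37 °C for at least 48 hr. Growth read as ATP-dependent luminescence (CellTiter-Glo, 30 min at RT).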
Each line names hits and unclear results; the compound was inactive in the other large screens; ! = repeats disagree. Unless noted, calls come from the whole dose curve; as a rule, active = well fitted curve in the direction sought with a large enough effect; inconclusive = small, poorly fitted or top-dose-only effect, or another doubt; inactive = no such curve, though single readings can be large; an effect the other way counts as inactive or inconclusive.

CC(=O)Nc1ccc(CC(=O)Nc2cccc3cccnc23)cc1	none (no result: Gal4-VP16 FLuc, IL1B secr inh, TDP1 cell CPT, RORg inh, TDP1 cell noCPT)
CCOC(=O)c1cc(NC(=O)OC)cc(C(=O)OCC)c1	none (no result: Gal4-VP16 FLuc, IL1B secr inh, TDP1 cell CPT, RORg inh, TDP1 cell noCPT)
c1coc(Cn2c(SCc3nc4ccccc4[nH]3)nnc2-c2cccs2)c1	none
COc1ccc2cc3cc(C(=O)NCC4CCCO4)oc3nc2c1 (stereo unspecified)	IL1B secr inh -56
CC(=O)Nc1ccc(S(=O)(=O)[C@H]2CS(=O)(=O)C[C@@H]2N2CCC(C)CC2)cc1	none (no result: Gal4-VP16 FLuc, IL1B secr inh, TDP1 cell CPT, RORg inh, TDP1 cell noCPT)
CC(=O)OCCNc1cc(SCc2ccco2)c2nonc2c1[N+](=O)[O-]	Gal4-VP16 FLuc inconclusive, IL1B secr inh -52, TDP1 cell CPT inconclusive, RORg inh 11µM, TDP1 cell noCPT 18µM
CC(C)Cn1c(C(C)C)nc([N+](=O)[O-])c1Sc1ccc(Cl)cn1	TDP1 cell CPT inconclusive, TDP1 cell noCPT inconclusive
CCOc1ccc(NC(=O)c2cc(C)nc3ccccc23)cc1OC	none (no result: Gal4-VP16 FLuc, IL1B secr inh, TDP1 cell CPT, RORg inh, TDP1 cell noCPT)
CCc1ccc(Nc2cc(C)nc3ncnn23)cc1	none
CCCCOc1ccc(S(=O)(=O)Nc2cccnc2)cc1	Gal4-VP16 FLuc 11µM, TDP1 cell CPT 9.2µM, TDP1 cell noCPT 10µM
Cn1c(CCN2CCN(c3ccccn3)CC2)nc2cc(NC(=O)COc3ccccc3)ccc21	TDP1 cell CPT inconclusive, TDP1 cell noCPT 26µM
CCc1nc2ccc(C(=O)NCCOc3ccc(OC)cc3)cn2c1N(C=O)Cc1ccc(OC)cc1	TDP1 cell CPT 23µM, TDP1 cell noCPT inconclusive (no result: Gal4-VP16 FLuc, RORg inh)
CCOC(=O)c1[nH]c(C)c(CCC(=O)Nc2ccc(OC)c(OC)c2)c1C	none (no result: Gal4-VP16 FLuc, IL1B secr inh, TDP1 cell CPT, RORg inh, TDP1 cell noCPT)
CC(=O)N1CCN(C(C(=O)O)c2c[nH]c3ccc(NC(=O)c4ccccc4)cc23)CC1 (stereo unspecified)	none (no result: Gal4-VP16 FLuc, IL1B secr inh, TDP1 cell CPT, RORg inh, TDP1 cell noCPT)
CN(C)C(=S)Nc1nc2ccccc2s1	Gal4-VP16 FLuc 1.3µM, TDP1 cell CPT 3.7µM, RORg inh 0.5µM, TDP1 cell noCPT 2.6µM
O=[N+]([O-])c1cccc(-c2c(-c3ccccc3)ncc3cc(F)ccc23)c1	TDP1 cell CPT 8.2µM, TDP1 cell noCPT 21µM (no result: Gal4-VP16 FLuc, RORg inh)
COc1cccc(-c2cc(NC=O)c3ncc(-c4cccc(C(=O)N(C)C)c4)n3c2)c1	TDP1 cell CPT inconclusive, TDP1 cell noCPT inconclusive (no result: Gal4-VP16 FLuc, RORg inh)
CC(O)CCC(=O)NNC1CC(=O)N(c2ccccc2)C1=O (stereo unspecified)	none
CN(C)CCNC(=O)c1cccc(-c2cnc3c(NC=O)cc(-c4ccc(S(C)(=O)=O)cc4)cn23)c1	none (no result: Gal4-VP16 FLuc, RORg inh)
Cn1ccnc1Sc1cc(NCCCO)c([N+](=O)[O-])c2nonc12	Gal4-VP16 FLuc 11µM, IL1B secr inh -101, TDP1 cell CPT 3.3µM, RORg inh 1.3µM, TDP1 cell noCPT 5.2µM
O=C(Nc1cccnc1)c1ccc(NC(=O)c2ccco2)cc1	none
Cc1cccc(-c2cc(NC=O)c3ncc(-c4cccc(C(=O)N(C)C)c4)n3c2)c1	TDP1 cell CPT inconclusive, TDP1 cell noCPT 16.4µM (no result: Gal4-VP16 FLuc, RORg inh)
COc1ccc(C(C)(O)c2nc(-c3ccc4ccccc4c3)cs2)cc1 (stereo unspecified)	TDP1 cell CPT inconclusive, TDP1 cell noCPT inconclusive (no result: Gal4-VP16 FLuc, RORg inh)
C#CCOc1cccc(-c2nnc3n2N=C(c2ccc(OC)c(OCC(C)=O)c2)CS3)c1	none (no result: Gal4-VP16 FLuc, IL1B secr inh, TDP1 cell CPT, RORg inh, TDP1 cell noCPT)
Cc1[nH]nc(Nc2ccc(Br)cc2)c1[N+](=O)[O-]	TDP1 cell CPT 21µM, TDP1 cell noCPT 18µM
COc1ccc(COCC(O)Cn2nc(-c3ccccc3)c3ccccc3c2=O)cc1 (stereo unspecified)	none (no result: Gal4-VP16 FLuc, IL1B secr inh, TDP1 cell CPT, RORg inh, TDP1 cell noCPT)
CCCCCCC(=O)Nc1nc(C)c(-c2csc(Nc3cc(OC)ccc3OC)n2)s1	TDP1 cell CPT inconclusive, TDP1 cell noCPT 18µM
Cc1ccc2nc(-c3ccccc3)cc(C(=O)N3CCN(CC(=O)N4CCOCC4)CC3)c2c1	none (no result: Gal4-VP16 FLuc, IL1B secr inh, TDP1 cell CPT, RORg inh, TDP1 cell noCPT)
COc1ccc(Br)cc1/C=N/OC(C)=O	none (no result: Gal4-VP16 FLuc, IL1B secr inh, TDP1 cell CPT, RORg inh, TDP1 cell noCPT)
Cc1ccc(C(=O)N2N=C(c3ccccc3)CC2(O)C(F)(F)F)o1 (stereo unspecified)	TDP1 cell noCPT inconclusive
CCC1(c2ccccc2)NC(=S)N(c2ccc(C)c(C)c2)N1 (stereo unspecified)	Gal4-VP16 FLuc inconclusive, RORg inh 2.8µM, TDP1 cell noCPT inconclusive
Clc1ccc(N2COC3c4cccc5cccc(c45)C32)cc1 (stereo unspecified)	Gal4-VP16 FLuc inconclusive, TDP1 cell noCPT inconclusive

Assay outcomes: PubChem, National Center for Advancing Translational Sciences (NCATS)
